{"source": "PubChem BioAssay (Tox21)", "note": "Inconclusive results are not listed. A number with no mark means an inactive call. The call rests on the fitted dose curve; in most records, active means well fitted cell-killing curve with a large enough effect in the repeat runs; inconclusive means weak or mixed curves, or effect the other way; inactive means flat fitted curve, though single readings scatter. On the % scale 0 is the no-effect control and ±100 the full control effect.", "data": [{"test": "qHTS assay to identify small molecule antagonists of the estrogen related receptor signaling pathway with the pleiotropic PPARgamma coactivator (PGC) cell viability counter screen (AID 1224822;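 further: viability read after 17.5 h compound exposure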)", "conditions": "ERR/PGC reporter cell line viability counter screen; series mostly up to 46.1 µM; viability change, negative = cytotoxic: at the top concentration", "source_text": "National Center for Advancing Translational Sciences [NCATS]\nNIH Chemical Genomics Center [NCGC]\nU.S. Environmental Protection Agency [EPA]\nNational Institutes of Environmental Health Sciences [NIEHS]\nNational Toxicology Program [NTP]\nU.S. Food and Drug Administration [FDA]\nEstrogen related receptors (ERRs), the first orphan nuclear receptors discovered, play an important role in the control of cellular energy metabolism. ERRs are required for high-energy production in response to the environmental challenges. The pleiotropic PPARgamma coactivator (PGC) is a major partner of ERR and a key regulator in energy homeostasis. Together they have been implicated in the etiology of metabolic disorders such as Type 2 diabetes and metabolic syndrome. ERR-alpha was also identified as an adverse marker for breast cancer progression; ERR-alpha-positive tumors have a poor prognosis. To screen and to identify environmental compounds that perturb the ERR and PGC/ERR signaling pathways could provide valuable information for potential therapeutic or preventive measures in the treatment of metabolic disease. To differentiate true PGC/ERR antagonists or agonist from cytotoxic substances, the assay is multiplexed with cell viability assay.\nTox21 Assay Protocol Summary:\nThe PGC/ERR cells were dispensed at 2,000 cells/5 ul/well in 1536-well white plates using a Multidrop dispenser. After the assay plates were incubated at a 37 C/5% CO2 incubator for 6 hours, 23 nL of compounds dissolved in DMSO, positive and negative controls or DMSO only was transferred to the assay plate by a pin tool. The plates were incubated at 37 C for 17.5 hours. 1 ul/well of CellTiter-Fluor reagent was added into the assay plates using a Flying Reagent Dispenser. After 30 min incubation at 37 C/5% CO2, the fluorescence intensity in the plates was measured using a ViewLux plate reader.", "units": {"viability change, negative = cytotoxic": "%"}, "values": [{"smiles": "CCN(CC)CCNC(=O)c1ccc(NC(C)=O)cc1", "viability change, negative = cytotoxic": 4.95}, {"smiles": "Cc1oncc1C(=O)Nc1ccc(C(F)(F)F)cc1", "viability change, negative = cytotoxic": 11.7}, {"smiles": "CCc1cccc(N(C)C(N)=Nc2cccc3ccccc23)c1", "viability change, negative = cytotoxic": -21.3}, {"smiles": "Cc1nc2ccccn2c(=O)c1CCN1CCC(C(=O)c2ccc(F)cc2)CC1", "viability change, negative = cytotoxic": -1.91}, {"smiles": "Cc1ccccc1N1C(=O)c2cc(S(N)(=O)=O)c(Cl)cc2NC1C", "note": "(stereo unspecified)", "viability change, negative = cytotoxic": 9.22}, {"smiles": "O=C(O)c1cccnc1C(=O)O", "viability change, negative = cytotoxic": 12.8}, {"smiles": "CCCc1c(OCCCOc2ccc(OCC(=O)O)cc2)ccc(C(C)=O)c1O", "viability change, negative = cytotoxic": 10.6}, {"smiles": "C[N+](C)(C)CCOC(N)=O", "viability change, negative = cytotoxic": 5.13}, {"smiles": "COC(=O)Nc1nc2ccc(C(=O)c3cccs3)cc2[nH]1", "viability change, negative = cytotoxic": -36.3}, {"smiles": "C(=C\\c1ccccc1)/CN1CCN(C(c2ccccc2)c2ccccc2)CC1", "viability change, negative = cytotoxic": -13.3}, {"smiles": "CCC1(C)CC(=O)NC1=O", "note": "(stereo unspecified)", "viability change, negative = cytotoxic": 5.59}]}]}
